In PubChem BioAssay AID432 (Sanford-Burnham Center for Chemical Genomics, 2006):
Screen size: about 64,000 compounds; about 15 (0.02%) were called active. These entries were drawn from the full list. Entries with a potency or affinity are not part of this list. Values without a mark were called inactive. No rule for the calls is given here.

target: Bcl-2-related protein A1 (Mus musculus) (UniProt Q07440); assay: Bfl-1 inhibitors, primary screen, biochemical, fluorescence polarization, FITC-Bid, mouse (AID 432); details: FITC-Bid BH3 peptide fluorescence polarization displacement; at 20 µM; stronger effect = higher value
Sequence (Q07440 whole entry, looked up): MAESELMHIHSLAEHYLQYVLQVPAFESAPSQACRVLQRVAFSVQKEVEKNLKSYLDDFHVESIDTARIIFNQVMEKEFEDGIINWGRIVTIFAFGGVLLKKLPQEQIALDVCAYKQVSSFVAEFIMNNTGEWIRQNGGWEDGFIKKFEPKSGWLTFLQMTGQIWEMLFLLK

Structure (SMILES)	displacement [%]
COC(=O)c1ccc(C2C(C(=O)Nc3ccc(C)cc3C)=C(C)Nc3ncnn32)cc1 (stereo unspecified)	-1.9
CCOC(=O)CN1C(=O)C(C)(C)Oc2ccc(C(=O)NC(C)(C)CC)cc21	-6.4
Cc1cc(C)cc(N2CC34C=CC(O3)C(C(=O)OCC(=O)NCc3ccco3)C4C2=O)c1 (stereo unspecified)	-10.1
Cc1nc2scc(-c3ccccc3)c2c(=O)n1N	-4
COc1ccc(S(=O)(=O)Cc2ccc(C(=O)N3CCN(c4ccc(Cl)cc4)CC3)o2)cc1	-2.7
Nc1nc(-c2cccc(NS(=O)(=O)c3ccccc3)c2)cs1	5.8
CN(C)c1nc(NCc2ccccc2)nc(Oc2ccc(=O)[nH]n2)n1	-7.2
COc1cc(C(c2nnnn2C2CCCC2)N2CCc3ccccc3C2)ccc1O (stereo unspecified)	-5.3
Cc1ccnc(NS(=O)(=O)c2ccc(NC(=O)C3CCCCC3C(=O)O)cc2)n1 (stereo unspecified)	-3.9
Cc1csc(NC(=O)CCn2c(=O)oc3ccccc32)n1	2.1
O=C1CC(N(Cc2ccco2)C(=O)Nc2ccc(F)cc2)C(=O)N1c1ccc(F)cc1 (stereo unspecified)	1.2
CCOc1ccc(OCC)c(NC(=O)CSc2nnc(-c3cccnc3)o2)c1	-6
CCOC(=O)C1CCN(C2CC(=O)N(c3cccc(Cl)c3)C2=O)CC1 (stereo unspecified)	5.3
CCN(CC)C(=O)CSC1=C(C#N)C(c2cccs2)C=C(C)N1 (stereo unspecified)	4.6
O=C(NCCN1C(=O)C2C3C=CC(C3)C2C1=O)NCc1ccccc1 (stereo unspecified)	8.8
CCOC(=O)C1CCCN(C(=O)c2cn(C)c3ccc(S(=O)(=O)N(C)C)cc3c2=O)C1 (stereo unspecified)	-2.5
COc1cccc(NC(=O)c2ncn[nH]2)c1	-5.2
O=C(O)c1ccc(COc2c(F)c(F)cc(F)c2F)cc1	-4
CCOCCn1c(SCc2cccc(C)c2)nc2c1c(=O)[nH]c(=O)n2C	2.1
O=C(OCc1cccc2ccccc12)c1ccc2c(=O)[nH]c(CN3CCOCC3)nc2c1	-1.5
Cc1cc2cc(C(c3nnnn3Cc3ccco3)N3CCc4ccccc43)c(=O)[nH]c2cc1C (stereo unspecified)	6.1
CCOC(=O)Cc1nnc(NC(=O)c2cccc(OCC)c2)s1	-3.8
CCn1cc(Cl)c(C(=O)Nc2nc3ccccc3n2CCN2CCCCC2)n1	7.6
O=C(Nc1c(C(=O)N2CCCCC2)cnn1-c1ccccc1)c1ccccc1	1.1

Structure (SMILES)	displacement [%]
O=C1CCCCCN1C(=O)c1cccc(C(=O)N2CCCCCC2=O)c1	-3.4
CCOCC(=O)N1CCCC(C(=O)OCC)C1 (stereo unspecified)	5.1
COC(=O)c1cc(=O)[nH]c(SCc2cccc(C)c2)n1	-9.3
CC(C)CCNC(=O)NC(=O)COc1ccccc1C#N	-1.9
CCCS(=O)(=O)N1CCCC(C(=O)NCCN(CC)c2ccccc2)C1 (stereo unspecified)	-0.1
CCCN1C(=O)CC(c2ccco2)Sc2ccccc21 (stereo unspecified)	-8.4
CN(C)S(=O)(=O)c1ccc(C(=O)Nc2ccc(F)cc2F)cc1	-3.7
O=S(=O)(c1ccccc1)c1cccc(S(=O)(=O)N2CCCCC2)c1	-8.3
CC1=C(C(N)=O)C(c2cccc(O)c2)n2nc(CCCO)nc2N1 (stereo unspecified)	-2.3
O=C(c1ccccc1S(=O)(=O)NCc1ccccc1)N1CCCCC1	-2.9
CCCN(c1ccc(C(C)C)cc1)S(=O)(=O)c1c(C)noc1C	-2
COC(=O)Nc1ccc2c(c1)ncn2C1CCCCC1	-3.2
Brc1ccccc1-c1nnc(CSc2nncn2-c2ccccc2)o1	-1.8
CCCCC(CC)CNC(=O)c1ccc2c(c1)OCO2 (stereo unspecified)	0.7
CC1CC(C)CN(Cc2nc3c(c(=O)n(C)c(=O)n3C)n2CCN2CCOCC2)C1 (stereo unspecified)	29.2
Cc1ccc(S(=O)(=O)N(C)CCCC(=O)n2nc(C)cc2C)cc1	7
COc1ccc(C2CCN(Cc3cccnc3)CC2O)cc1 (stereo unspecified)	-8.7
CCOC(=O)N1CCC(NC(=O)CN2C(=O)CSc3ncccc32)CC1	3.4
Cc1ccc(S(=O)(=O)c2cc3c(=O)n4ccccc4nc3n(CC3CCCO3)c2=N)cc1C (stereo unspecified)	-14.7
Cc1cc(NCc2ccc(F)cc2Cl)n2nnnc2n1	-1.6
Cc1c(N(C)C(=O)C23CC4CC(CC(C4)C2)C3)c(=O)n(-c2ccccc2)n1C	-6
CC1(C)NC(=O)N(c2ccccc2Cl)C1(C)NO (stereo unspecified)	-2.3
CCOC(=O)N1CCC(c2cc(=O)n3[nH]c(-c4ccccc4)cc3n2)CC1	5.1
CCOC(=O)c1ccc(NC(=O)CC2C(=O)N(c3cccc(OC)c3)C(=O)N2CCOC)cc1 (stereo unspecified)	-1.5

Structure (SMILES)	displacement [%]
O=C(c1cc2c(s1)CCCCC2)N1CCN(c2ncccn2)CC1	8.4
O=C(CN1CCN(c2ccc(F)cc2)CC1)N1CCOCC1	-2.4
COc1nc(N(C)C)nc(N(OC)S(=O)(=O)c2ccccc2Cl)n1	3.7
CCC(C)c1c(O)nc(SCC(=O)c2ccccc2)[nH]c1=O (stereo unspecified)	-7.8
Cc1ccc(S(=O)(=O)NC(=O)COc2ccccc2C(N)=O)cc1	-4.3
COc1ccccc1-c1nc(C#N)c(N2CCN(C(c3ccccc3)c3ccccc3)CC2)o1	-2.4
CC(C)OCCCNC(=O)c1sc(=S)n(C)c1N	10.9
CCOC(=O)C1CCN(CC(=O)Nc2c(C(=O)OC)[nH]c3ccccc23)CC1	-7
CCOc1cc2c(cc1OCC)C(C(=O)O)C(c1cc(Br)c(O)c(OC)c1)N(C)C2=O (stereo unspecified)	6.3
CCSCCNC(=O)c1cc(-n2cnnc2)ccc1Cl	3
CCOC(=O)c1oc2cccc(O)c2c1CN(Cc1ccccc1)C(C)=O	1.2
O=C(CCC(=O)N(CC(=O)NC1CCCCC1)Cc1ccco1)Nc1nccs1	-3.5
CSc1nc(-c2ccccc2O)nc(-c2ccccc2O)n1	4.5
NC(=O)CSc1nnc(-c2ccc(S(=O)(=O)N3CCCC3)cc2)n1Cc1ccco1	-5.3
CC1CCN(CCCNC(=O)c2cc3sccc3n2C)CC1	1.5
CCN1CCN(CC(=O)Nc2c(C(=O)OC)[nH]c3cccc(Cl)c23)CC1	-4.1
O=C(O)c1ccc(NS(=O)(=O)c2ccc(Cl)cc2)cc1	-8.2
CCn1c(SC(C)C(=O)O)nc2sc3c(c2c1=O)CCC3 (stereo unspecified)	22.5
CCn1c(SCC(=O)OC)nc2sc3c(c2c1=O)CCC3	2.2
Cn1c(=O)c2ncn(CC(=O)NCCC3=CCCCC3)c2n(C)c1=O	-18.3
COCCCNC(=O)Cn1cc2c(n1)CCCCC2	5
O=C(c1cccc(S(=O)(=O)N2CCCCC2)c1)N1CCOCC1	-1.1
COc1ccc(-c2cc(C(F)(F)F)nc(NC3CCCC3)n2)cc1OC	-2.6
CS(=O)(=O)c1nc(-c2ccccc2)cc(C(F)(F)F)n1	37.1

Structure (SMILES)	displacement [%]
CCOC(=O)Nc1c(O)ccc2oc(C)c(-c3ccccc3)c12	1.9
Cc1ccc(C)c(-n2nnnc2SCC(=O)NCCC2=CCCCC2)c1	8.5
CCc1ccccc1NC1=NCC(=O)N1C1CCCCC1	0.4
Cc1ccc(CN2C(=O)CCC2C(=O)NC2CCCC2)cc1 (stereo unspecified)	-12
Cc1cc(NC(=O)Nc2cccc3ccccc23)no1	-1.4
Cc1cc(O)ccc1Nc1nc2ccccc2nc1Nc1ccc(O)cc1C	-1.4
CN1CCN(C2=C(Cl)C(=O)N(c3cccc(Cl)c3)C2=O)CC1	32.3
CN1CCN(C2=C(Cl)C(=O)N(c3ccc(Cl)cc3)C2=O)CC1	49.4
CCSc1nnc(NC(=O)C(C)(C(F)(F)F)C(F)(F)F)s1	-5.7
CCSc1nnc(NC(=O)C(C)C)s1	0.1
Cc1ccc(C2C(C#N)=C(N)SC(N)=C2C#N)c(C)c1	-31.9
NS(=O)(=O)c1ccc(-n2nncc2C23CC4CC(CC(C4)C2)C3)cc1	-2.1
COC(=O)C1=C(N)Oc2cc(C)n(CC3CCCO3)c(=O)c2C1c1ccc(Cl)cc1 (stereo unspecified)	-2.1
c1cn(-c2ncnc3sc4c(c23)CCCC4)cn1	-0.8
O=C(NCc1ccccc1)c1c[nH]c2ccc(S(=O)(=O)Nc3ccc4c(c3)OCCO4)cc2c1=O	-3.6
O=C(Nn1c(C2CCC2)nc2ccccc2c1=O)C1CCC1	-9
Cn1c(=O)[nH]c(=O)c2c1nc(Br)n2Cc1ccccc1F	-3.5
CC(=O)c1ccc(OCC(O)CN2CCN(c3ccccn3)CC2)cc1 (stereo unspecified)	-0.7
CC1=CC(C)(C)N2C(=O)C3(C(C#N)=C(N)Oc4cc(O)ccc43)c3cccc1c32 (stereo unspecified)	-2.9
COc1ccc(NC(=O)c2cnn3c(C(F)(F)F)cc(-c4ccco4)nc23)cc1OC	12
O=C(Nc1ccc2c(c1)OCO2)c1cnn2c(C(F)(F)F)cc(-c3ccco3)nc12	1
COc1ccccc1N1CCN(C(=O)C(C)N(c2ccc(C)c(C)c2)S(C)(=O)=O)CC1 (stereo unspecified)	-2
COCCNC(=O)Cn1nc(C(F)(F)F)c(Br)c1C	-0.1
CC1CCC(NC(=O)CN2CCCN(Cc3ccc(F)cc3Cl)C2=O)CC1 (stereo unspecified)	-0.5
